From PubChem BioAssay AID504773 (Broad Institute, 2011) come the findings set out here.

Each structure is given as a SMILES string. Entries with a potency or affinity are not part of this list. Unmarked numbers belong to inactive results.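 How the source made its calls: active means polarization signal falls with dose and the fitted half-maximal concentration is at or below ten times the sample's top valid dose; inconclusive means flat curve at 30 to 70% inhibition, or poor fit; inactive means signal rises, flat within 30%, or potency beyond limit.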

This assay addresses Golgi-associated PDZ and coiled-coil motif-containing protein (Homo sapiens) (UniProt Q9HD26). Description: potency against CAL PDZ-peptide interaction – biochemical, fluorescence polarization, Cerulean-tagged CAL PDZ, cherry-picks, dose response (AID 504773).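 Further: 0% = DMSO neutral wells and -100% = excess unlabeled competitor peptide wells.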 Particulars: CAL PDZ-peptide binding, 1 h; series mostly up to 50 µM; activity change, negative = inhibition: at the top concentration.
With `Cc1cc(C)nc(/N=C(\N)N2CCc3ccccc32)n1`, the “activity change, negative = inhibition” value is -36.2%.

On to `CN(C)C1(CNC(=O)C2CCC(=O)N(CCc3ccc(Cl)cc3)C2)CCCCC1` (stereo unspecified), for which the “activity change, negative = inhibition” value is 7.75%.

As to `CCCSC1=N/C(=C\c2ccc([N+](=O)[O-])o2)C(=O)S1`, the “activity change, negative = inhibition” value is 9.22%.

As to `Cc1ccc(C(=O)Nc2ccccc2)cc1S(=O)(=O)N1CCN(C)CC1`, the “activity change, negative = inhibition” value is 18.7%.

Take `CCNC(=S)N(CCN(CC)CC)Cc1cc2cc3c(cc2[nH]c1=O)OCCO3`: the “activity change, negative = inhibition” value is -12%.

In the case of `O=C(NCc1ccc(Cl)cc1)C(=O)NCC1OCCN1C(=O)c1ccc(Cl)cc1` (stereo unspecified), the “activity change, negative = inhibition” value is 19.7%.

As to `CC(=O)Nc1cccc(NC(=O)CSc2nnc(NC(=O)c3ccco3)s2)c1`, the “activity change, negative = inhibition” value was 14.6%.

Regarding `COc1ccc(-n2c(=S)[nH]c3c(sc(=S)n3-c3ccccc3)c2=O)c(OC)c1`, the “activity change, negative = inhibition” value is 29.8%.

As for `CC(=O)N1N=C(c2ccccc2)CC1c1ccccc1` (stereo unspecified), the “activity change, negative = inhibition” value was -9.8%.

With `C[n+]1ccc(C(=O)Nc2ccccc2Cl)cc1`, the “activity change, negative = inhibition” value is 4.9%.

`CCNC(=S)N1CCc2cc(OC)c(OC)cc2C1COc1ccc(OC)cc1` (stereo unspecified): the “activity change, negative = inhibition” value is 19.7%.

As for `Cc1c(C(=O)OCC(=O)NC(=O)NC2CCCCC2)cccc1[N+](=O)[O-]`, the “activity change, negative = inhibition” value is 9.38%.

Consider `CC(=O)c1ccc(S(=O)(=O)N2CCN(c3ccccc3F)CC2)cc1`, for which the “activity change, negative = inhibition” value is 31.2%.

Turning to `COc1ccc(OC)c(NC(=O)CS(=O)(=O)Cc2ccccc2)c1`, the “activity change, negative = inhibition” value is 8.81%.

Turning to `CCc1ccc(C2CC(=O)N(c3cccc(F)c3)C3=C2C(=O)OC3)cc1` (stereo unspecified), the “activity change, negative = inhibition” value was 19.7%.

`COc1ccc(Nc2cccccc2=O)cc1`: the “activity change, negative = inhibition” value was 7.43%.

On to `COc1ccc2ccn(S(=O)(=O)c3ccccc3)c2c1`, for which the “activity change, negative = inhibition” value was -31.3%.

Consider `CC(C)OCCCNC(=O)C1CC(=O)N(CCc2ccc(F)cc2)C1` (stereo unspecified), for which the “activity change, negative = inhibition” value was -11.6%.

`Cc1cccc(-n2nc(C)c3c2NC2=C(C(=O)CCC2)C3c2ccccn2)c1` (stereo unspecified): the “activity change, negative = inhibition” value is 23.4%.

On to `O=C(CN1CC[n+]2c(-c3cccs3)csc21)c1ccc(-c2ccccc2)cc1`, for which the “activity change, negative = inhibition” value is 12.5%.

Turning to `Cc1ccc(C(C)NC(=O)Cc2cccs2)c(C)c1` (stereo unspecified), the “activity change, negative = inhibition” value was 2.57%.

In the case of `Cc1ccc2nc(-c3cccc(Br)c3)cc(C(=O)NC3=NCCS3)c2c1`, the “activity change, negative = inhibition” value is 7.84%.

With `CC1CCC(NC(=O)c2ccc3c(c2)S(=O)(=O)c2ccccc2C3=O)CC1` (stereo unspecified), the “activity change, negative = inhibition” value was 14.2%.

Regarding `COc1ccc(C(CNC(=O)COc2ccccc2-c2ccccc2)N2CCOCC2)cc1` (stereo unspecified), the “activity change, negative = inhibition” value is -0.19%.

Turning to `CC1CCN(CCCNC(=O)c2ccc3c(=O)n(Cc4ccc(Cl)cc4)c(=S)[nH]c3c2)CC1`, the “activity change, negative = inhibition” value was 25.8%.

With `CCN(CCCn1c(=S)[nH]c2ccc(N3CCOCC3)cc2c1=O)c1ccccc1`, the “activity change, negative = inhibition” value was 8.28%.

With `CCOc1ccccc1CN1CCC(n2nccc2NC(=O)C2CCCC2)CC1`, the “activity change, negative = inhibition” value was 6.47%.

In the case of `Cc1c(Cl)c(C(F)(F)F)nn1CC(=O)NCc1ccco1`, the “activity change, negative = inhibition” value was -30.4%.

In the case of `COc1ccc(CN2CN(C3CCCC3)CSC2=S)cc1`, the “activity change, negative = inhibition” value was 13.8%.

For the compound `CCOc1ccc(C2=Nn3c(nnc3-c3ccco3)SC2)cc1`, the “activity change, negative = inhibition” value is 1%.

On to `OCC1(CCOc2ccccc2)CCN(CCCn2cccn2)CC1`, for which the “activity change, negative = inhibition” value is -20.1%.

Regarding `COc1ccc(/C=N/NC(=O)c2cccc(C(F)(F)F)c2)cc1`, the “activity change, negative = inhibition” value is 19.1%.

With `O=C(COc1ccc(Cl)cc1Cl)Nc1nnc(C2=COCCO2)o1`, the “activity change, negative = inhibition” value was 0.72%.

On to `CC(C)CNC(=O)CC1Nc2ccccc2NC1=O` (stereo unspecified), for which the “activity change, negative = inhibition” value is -8.18%.

Consider `Cc1ccnc(SCC(=O)N2CCC(C(N)=O)CC2)n1`, for which the “activity change, negative = inhibition” value was -6.75%.

As to `COCc1cc(C)nc(SCc2ccccc2)c1C#N`, the “activity change, negative = inhibition” value is -15.4%.
